Shown are actives, neighbours in structure and some others; about 21% of the full set was active somewhere.
TDP1 cell CPT: qHTS for Inhibitors of human tyrosyl-DNA phosphodiesterase 1 (TDP1): qHTS in cells in presence of CPT; chicken DT40 Tdp1-/-;hTDP1 cells + 20 nM CPT, ATP luminescence, 48 h; Potency, µM (doses to about 46.2 µM), for the others: top-dose activity change, negative = growth inhibition, hits mostly inhibitors; hit rate 12% among 420,000; AID 686979, 2013; also: potency is read from the fitted curve at half-maximal effect; nearly all actives have a fitted effect of over 55% in size
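Cell growth measured by CellTiter-Glo luminescence after a minimum 48 h, 37 C compound exposure with 20 nM CPT in Tdp1-knockout DT40 cells stably expressing hTDP1, seeded 400/well; qHTS titration format.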
IL1B secr inh: qHTS for Inhibitors of Inflammasome Signaling: IL-1-beta AlphaLISA Primary Screen; THP-1 LPS/ATP IL-1B secretion, AlphaLISA, 16 h; hits give low values; activity change, % at 57.5 µM; hit rate 4.7% among 360,000; in the data active = activity change below about -50%; inconclusive = mostly about -30% to -49%
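Secreted IL-1B measured by AlphaLISA bead assay after 16 h compound exposure of THP-1 cells; compounds (final up to 57.5 uM) added 1 h before LPS (250 ng/mL) and ATP (1.25 mM) stimulation; lower signal means less secretion.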
ELG1 DNA repair: qHTS screen for small molecules that inhibit ELG1-dependent DNA repair in human embryonic kidney (HEK293T) cells expressing luciferase-tagged ELG1 | HEK293T ELG1-luciferase reporter, luminescence, 16 h; DNA damage induced by 5-fluorouridine | Potency, µM (titrated, usually from 46.1 µM), inactives show at the highest dose activity change, negative = inhibition, most hits filed as inhibitors | hit rate 2.3% among 330,000 | AID 504467, 2011; also: potency is read from the fitted curve at half-maximal effect; nearly all actives have a fitted effect of over 55% in size
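In this reporter screen, reduction of luminescence relative to DMSO vehicle indicated activity. Compounds and 5-fluorouridine were added together to 2,000 cells per well, incubated for 16 hr at 37 °C, then developed with ONE-Glo.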
Gal4-VP16 FLuc: VP16 counterscreen qHTS for inhibitors of ROR gamma transcriptional activity; Drosophila S2 Gal4-VP16 UAS-luciferase, luminescence, 20 h; Potency, µM (series often up to 53.6 µM), for the others: top-dose activity, negative = inhibition, most hits filed as inhibitors; hit rate 3.5% among 310,000; AID 2546, 2010;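 also: Gal4-VP16 expression switched on by copper sulfate through the metallothionein promoter; potency is read from the fitted curve at half-maximal effect; nearly all actives have a fitted effect of over 50% in size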
RORgamma inh: qHTS for inhibitors of ROR gamma transcriptional activity | hit rate 5.4% among 310,000 | Potency, µM (doses to about 53.6 µM), for inactives: at the highest dose activity change, negative = inhibition, most hits filed as inhibitors | Drosophila S2 Gal4-RORgamma UAS-luciferase reporter, 20 h; also: potency is read from the fitted curve at half-maximal effect; nearly all actives have a fitted effect of over 60% in size
Target sequence (P51450 whole entry, looked up, the tested form may be a part): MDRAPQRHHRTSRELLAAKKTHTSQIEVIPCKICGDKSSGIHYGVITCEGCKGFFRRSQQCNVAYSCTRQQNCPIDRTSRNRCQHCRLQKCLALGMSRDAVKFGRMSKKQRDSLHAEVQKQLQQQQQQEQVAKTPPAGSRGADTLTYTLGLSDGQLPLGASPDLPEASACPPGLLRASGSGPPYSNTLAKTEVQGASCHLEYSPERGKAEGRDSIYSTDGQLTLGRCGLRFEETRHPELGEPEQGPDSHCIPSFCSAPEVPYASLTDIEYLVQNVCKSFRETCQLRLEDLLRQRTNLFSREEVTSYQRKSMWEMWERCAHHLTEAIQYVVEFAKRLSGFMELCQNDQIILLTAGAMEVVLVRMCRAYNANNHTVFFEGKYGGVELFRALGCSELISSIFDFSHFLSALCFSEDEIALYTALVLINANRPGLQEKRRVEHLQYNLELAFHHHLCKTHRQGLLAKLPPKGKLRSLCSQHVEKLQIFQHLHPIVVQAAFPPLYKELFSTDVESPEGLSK
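Compounds are pin-transferred onto Drosophila Schneider cells expressing a copper-inducible Gal4–ROR gamma transactivation domain fusion. After 1 hr, copper sulfate is added to 700 uM final; luciferase is read 20 hr later.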
TDP1 cell noCPT: qHTS for Inhibitors of human tyrosyl-DNA phosphodiesterase 1 (TDP1): qHTS in cells in absence of CPT; DT40 Tdp1-/- hTDP1 cells, no CPT, ATP luminescence, 48 h; Potency, µM (highest dose often 46.2 µM), inactives show at the highest dose activity change, negative = growth inhibition, actives largely listed as inhibitors; hit rate 15% among 420,000; also: potency is read from the fitted curve at half-maximal effect; nearly all actives have a fitted effect of over 55% in size
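Compound effects on proliferation are scored in DT40 Tdp1-/-;hTDP1 cells in the absence of CPT. ATP levels (CellTiter-Glo luminescence) are recorded after a ≥48 hr, 37 °C incubation.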
Numbers without * were called inactive; ? = inconclusive; nt = no result given; ! = repeats disagree; [ ] = remark or other dose. Unless noted, calls follow the shape of the dose curve; as a rule, active = well fitted curve in the direction sought with a large enough effect; inconclusive = small, poorly fitted or top-dose-only effect, or another doubt; inactive = no such curve, though single readings can be large; an effect the other way counts as inactive or inconclusive. % is scaled to controls: 0 for no effect and ±100 for the full control effect.

SMILES	TDP1 cell CPT	IL1B secr inh	ELG1 DNA repair	Gal4-VP16 FLuc	RORgamma inh	TDP1 cell noCPT
OC[C@H]1OC(O)[C@@H](O)[C@@H](O)[C@H]1O (stereo partly drawn)	nt	nt	nt	-0.8%	19.0%	nt
Cn1c(CCc2ccc(N)cc2)nc2ccccc21	?	-6.6	?	?	11.2µM*	?
Cc1cc(C)c2[nH]c(=O)c(C(c3nnnn3Cc3ccc4c(c3)OCO4)N3CCC(C)CC3)cc2c1 (stereo not drawn)	?	-22.4	1.0%	-2.1%	20.0%	16.4µM*
COc1ccc2c(CNCc3ccco3)c(C(=O)O)n(Cc3cccc(F)c3)c2c1	-3.4%	nt	nt	nt	nt	?
Cc1nn(CCC(=O)N2CCN(c3ccccc3)CC2)c(C)c1S(=O)(=O)N1CCCC1	18.4µM*	nt	nt	nt	nt	?
CCN1C(=NCc2ccccc2)N[C@@H](c2ccccc2)[C@H](C(=O)OC)[C@H]1C	?	-15.3	-10.0%	-0.2%	-9.8%	-26.7%
O=C(Cc1ccc(Cl)c(Cl)c1)Nc1cccc(S(=O)(=O)N2CCOCC2)c1	?	-80.3*	?	-0.3%	42.9%	?
C[C@H](CO)N1C[C@H](C)[C@H](CN(C)Cc2cccc(F)c2)Oc2ncc(Br)cc2C1=O	-4.7%	?	nt	nt	nt	-11.9%
COc1ccc(C(=O)N[C@H](C(=O)NCc2ccco2)C(C)C)cc1	-18.4%	9.5	5.5%	-8.9%	-0.1%	?
COC(=O)/C(=C(/F)Sc1cc(C)c(O)c(C)c1)C(F)(F)F	10.3µM*	-7.3	-0.7%	4.8%	10.6%	7.31µM*
CC1CCCN(C(=O)c2cc3c(-c4ccc(Cl)cc4)nn(C)c3s2)C1 (stereo not drawn)	?	0.0	?	-13.0%	?	?
CN(C)c1ccc(N=Nc2ccccc2C(=O)OCC(=O)N2CCCC2)cc1	?	-17.6	?	-26.3%	-23.0%	-93.7%
COc1ccc(NC(=O)CCNC(=O)c2ccco2)cc1Cl	2.1%	-7.2	7.1%	-0.6%	-1.0%	-2.9%
COc1ccc(NC(=O)c2cc(S(=O)(=O)N3CCCCC3)ccc2C)cc1S(=O)(=O)N1CCOCC1	-2.7%	0.5	nt	nt	nt	-16.6%
Cn1ccnc1SCC(=O)c1ccc([N+](=O)[O-])cc1	18.4µM*	-14.7	-1.2%	0.0%	?	?
Cc1c(O)ccc2c(O)c(NC(=O)c3ccc4c(c3)CCC(C)(C)O4)c(=O)oc12	-19.8%	-5.5	3.8%	-4.7%	-25.1%	7.6%
N#Cc1ccc(-c2cccs2)nc1SCC(=O)Nc1cccc(C(F)(F)F)c1	?	nt	nt	nt	nt	20.6µM*
CCCCCCn1c(CN2CCN(C(=O)c3ccco3)CC2)nc2c1c(=O)n(C)c(=O)n2C	?	-9.1	13µM*	4.1%	?	?
CCC(C)NCCOCCOc1ccc(C)cc1OC (stereo not drawn)	-1.3%	18.2	-0.5%	-1.2%	0.0%	?
Cc1nc(Cl)c(N=Cc2cccc([N+](=O)[O-])c2)c(Cl)n1	2.0%	46.7	?	4.5%	-11.8%	-4.4%
Cc1ccc(OCCOC(=O)c2cc(S(=O)(=O)N3CCCCC3)ccc2N2CCOCC2)cc1	16.4µM*	0.6	-23.4%	nt	nt	13µM*
Cc1cccn2c(/C=N/OCc3cccc(F)c3)c(-c3ccc(Cl)cc3)nc12	?	9.8	-13.4%	-5.9%	2.24µM*	?
Cc1noc(C)c1COc1ccc(C(=O)N2CCN(S(=O)(=O)c3ccc(F)cc3)CC2)cc1	?	4.0	nt	nt	nt	0.4%

Screening results from PubChem BioAssay.
